Bioassay records from PubChem.
PfHsp90 yeast 2 – growth inhibition of yeast expressing Plasmodium Hsp90 | S. cerevisiae expressing PfHsp90, BacTiter-Glo ATP, 48 h; yeast lacking PDR1 and PDR3 efflux regulators | inhibition, % at 9.4 µM | AID 504621 | hit rate 0.32% among 310,000;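 active = every replicate shows inhibition above about 80%, whatever the replicate mean, limit read from the data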;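 note: 0% = DMSO neutral controls and 100% = 20 µM radicicol positive controls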
NSD2 HMT inh – inhibitors of human histone methyltransferase NSD2 | O96028 | NSD2 peptide methylation, AlphaScreen, 120 min | inhibition, % at 12.5 µM | hit rate 0.54% among 310,000 | AID 743445; in the data active = inhibition above about 50%
Target sequence (O96028 whole entry, looked up): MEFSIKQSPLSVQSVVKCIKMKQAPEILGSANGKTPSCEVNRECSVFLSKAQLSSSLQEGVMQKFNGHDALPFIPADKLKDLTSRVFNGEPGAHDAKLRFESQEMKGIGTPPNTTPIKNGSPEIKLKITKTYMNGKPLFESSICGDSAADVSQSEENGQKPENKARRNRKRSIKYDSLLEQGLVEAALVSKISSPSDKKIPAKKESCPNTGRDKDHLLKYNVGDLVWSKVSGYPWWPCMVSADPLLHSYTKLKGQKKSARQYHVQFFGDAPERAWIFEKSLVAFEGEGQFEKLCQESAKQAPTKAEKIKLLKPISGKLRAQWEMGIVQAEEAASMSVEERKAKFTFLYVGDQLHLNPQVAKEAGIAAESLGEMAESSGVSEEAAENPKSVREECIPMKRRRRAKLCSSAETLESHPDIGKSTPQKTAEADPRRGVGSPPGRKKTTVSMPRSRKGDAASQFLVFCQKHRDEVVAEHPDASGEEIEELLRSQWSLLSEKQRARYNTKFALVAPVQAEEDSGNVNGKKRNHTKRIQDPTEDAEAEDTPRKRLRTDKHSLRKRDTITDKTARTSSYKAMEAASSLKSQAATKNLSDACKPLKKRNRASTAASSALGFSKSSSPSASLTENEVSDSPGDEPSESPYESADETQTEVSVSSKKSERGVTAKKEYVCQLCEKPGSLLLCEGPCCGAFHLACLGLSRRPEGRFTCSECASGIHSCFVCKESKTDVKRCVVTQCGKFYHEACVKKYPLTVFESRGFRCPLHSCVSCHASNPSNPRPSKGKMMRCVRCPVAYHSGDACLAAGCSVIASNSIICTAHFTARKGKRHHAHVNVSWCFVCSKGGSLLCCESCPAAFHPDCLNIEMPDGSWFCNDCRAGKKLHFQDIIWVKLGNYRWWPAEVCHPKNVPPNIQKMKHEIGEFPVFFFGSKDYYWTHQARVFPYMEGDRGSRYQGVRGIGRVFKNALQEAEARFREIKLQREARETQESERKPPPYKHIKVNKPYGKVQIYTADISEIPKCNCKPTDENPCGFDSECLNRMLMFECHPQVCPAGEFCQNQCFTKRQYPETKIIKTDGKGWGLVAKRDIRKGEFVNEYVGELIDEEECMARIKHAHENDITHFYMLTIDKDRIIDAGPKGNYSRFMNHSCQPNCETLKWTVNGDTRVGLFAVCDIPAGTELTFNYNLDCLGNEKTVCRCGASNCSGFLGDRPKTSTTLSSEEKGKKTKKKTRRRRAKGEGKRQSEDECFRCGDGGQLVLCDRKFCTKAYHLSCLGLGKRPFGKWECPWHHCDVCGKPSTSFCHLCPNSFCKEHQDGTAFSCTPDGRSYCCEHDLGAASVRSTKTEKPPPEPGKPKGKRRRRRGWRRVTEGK
Glyco luc inh – N-linked glycosylation inhibition; D54 ERlucT glycosylation luciferase reporter, 24 h; percent of 100 nM tunicamycin response; reporter increase, % at 12.5 µM; AID 588692; hit rate 0.23% among 360,000;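 active = mean luciferase reporter signal, scaled so untreated is 0 and the glycosylation-blocking control 100, at or above a set limit in every replicate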;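 note: luciferase carries N-glycosylation sites so blocking glycosylation raises the light; 0% = median of neutral control wells and 100% = median of 100 nM tunicamycin wells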
Wnt bcat act – activators of Wnt/beta-catenin signaling | Wnt/beta-catenin reporter cell assay, activator, plate reader | activation, % at 9.35 µM | hit rate 1.2% among 300,000 | AID 743398; in the data active = activation above about 30%, passing the limit was not always enough;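 note: 0% = neutral control wells and 100% = positive control wells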
MITF TRPM1 HTS – MITF TRPM1 promoter activation in melanoma cells; SK-MEL-5 TRPM1-promoter luciferase, 24 h; % of positive control, neutral wells = 0; activation, % at 12.5 µM; hit rate 0.75% among 300,000; AID 588334;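 active = mean activation of at least 80% with every replicate also reaching 80%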;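 note: 0% = neutral control wells and 100% = parthenolide positive control wells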
MITF TRPM1 inh – MITF TRPM1 promoter inhibition in SK-MEL-5 cells; inhibition, % at 12.5 µM; hit rate 0.83% among 330,000; SK-MEL-5 TRPM1 promoter luciferase, 24 h;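 active = mean inhibition across replicates of 60% or more, whatever share of single replicates reaches that level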
The depositor's hits bear a star. This is a sample that favours compounds with a hit; in the whole collection about 2.9% have one here.

For CCn1c(Cl)c(C=O)s/c1=N\S(=O)(=O)c1ccccc1 the results were PfHsp90 yeast 2 0, Glyco luc inh -6, Wnt bcat act -22, MITF TRPM1 HTS -98 and MITF TRPM1 inh 98*.
For O=C(NC1=NCCS1)c1cc(-c2ccc(F)cc2)nc2ccccc12 the results were PfHsp90 yeast 2 -5, NSD2 HMT inh 1, Glyco luc inh -7, MITF TRPM1 HTS 41 and MITF TRPM1 inh -37.
COc1ccc2cc(Br)ccc2c1CC(=O)NC1CC(C)(C)NC(C)(C)C1 was read as NSD2 HMT inh 1, Glyco luc inh -1 and MITF TRPM1 inh 1.
For COc1ccc(/C=C/C(=O)c2ccc([N+](=O)[O-])o2)cc1OC the results were Wnt bcat act -28.
COc1ccc(N=C2C(=S)N(c3ccc(OC)cc3)C(=NS(=O)(=O)c3ccccc3)N2c2ccccc2)cc1 was read as PfHsp90 yeast 2 4, Glyco luc inh -5, Wnt bcat act 68*, MITF TRPM1 HTS 9 and MITF TRPM1 inh -14.
`Cc1cc(C)cc(N2C(=O)c3nccnc3C2=O)c1` gave PfHsp90 yeast 2 38, NSD2 HMT inh -3, Glyco luc inh 1, Wnt bcat act 0, MITF TRPM1 HTS 3 and MITF TRPM1 inh 0.
COc1cc(NC(=S)NC(=O)c2ccco2)ccc1NC(=O)C(C)C was read as PfHsp90 yeast 2 8, NSD2 HMT inh 12, Glyco luc inh 0, Wnt bcat act 1, MITF TRPM1 HTS 8 and MITF TRPM1 inh -7.
Cn1cncc1C#Cc1ccc2cc(C(C)(C)O)oc(=O)c2c1 was read as PfHsp90 yeast 2 6, Glyco luc inh 0, Wnt bcat act 3, MITF TRPM1 HTS 19 and MITF TRPM1 inh -21.
For Cc1nc(N2CCN(C)CC2)c2sc(=S)n(-c3ccccc3)c2n1 the results were PfHsp90 yeast 2 9, Glyco luc inh -2, Wnt bcat act 1, MITF TRPM1 HTS 12 and MITF TRPM1 inh -12.
[2H]C(CCOS(N)(=O)=O)c1ccc(C(C)(C)C)cc1 (stereo not given) was read as PfHsp90 yeast 2 3, Glyco luc inh -10, Wnt bcat act 4, MITF TRPM1 HTS -83 and MITF TRPM1 inh 83*.
`CCOC(=O)c1ccc2nc(Nc3nc4ccc(F)cc4s3)sc2c1` gave PfHsp90 yeast 2 -105, NSD2 HMT inh 0, Glyco luc inh -21, Wnt bcat act -12, MITF TRPM1 HTS -95 and MITF TRPM1 inh 96*.
Screening CC(O)C(C(=O)OCc1ccc([N+](=O)[O-])cc1)N1C(=O)c2ccccc2C1=O (stereo not given) returned PfHsp90 yeast 2 0, NSD2 HMT inh 27, Glyco luc inh 2, Wnt bcat act -1, MITF TRPM1 HTS -16 and MITF TRPM1 inh 17.
Screening CCCCn1c(SCc2c(C)noc2C)nc2cc(S(N)(=O)=O)ccc21 returned NSD2 HMT inh 0, Glyco luc inh 40*, MITF TRPM1 HTS -8 and MITF TRPM1 inh 8.
For CCOc1ccccc1NC(=O)CN(c1ccc(OC)cc1)S(=O)(=O)c1c(C)noc1C the results were PfHsp90 yeast 2 -60, NSD2 HMT inh -1, Glyco luc inh 34*, Wnt bcat act -20, MITF TRPM1 HTS -4 and MITF TRPM1 inh 5.
For S=c1nc(-c2ccccc2)oc2c1CCCC2 the results were PfHsp90 yeast 2 -5, NSD2 HMT inh 10, Glyco luc inh -1, Wnt bcat act 74*, MITF TRPM1 HTS 56 and MITF TRPM1 inh -48.
For Nc1nnc(-c2cccc([N+](=O)[O-])c2)o1 the results were PfHsp90 yeast 2 -16, NSD2 HMT inh -5, Glyco luc inh 3, Wnt bcat act 2, MITF TRPM1 HTS 13 and MITF TRPM1 inh 5.
CCCCC(=O)NC(c1cccs1)c1cc(Cl)c2cccnc2c1O (stereo not given) was read as PfHsp90 yeast 2 103*, Glyco luc inh -13, Wnt bcat act -5, MITF TRPM1 HTS -48 and MITF TRPM1 inh 45.
COc1ccc(C(NC(C)=O)c2cc(Cl)c3cccnc3c2O)cc1 (stereo not given) was read as PfHsp90 yeast 2 -103, NSD2 HMT inh 3, Glyco luc inh -6, Wnt bcat act -6 and MITF TRPM1 inh 23.
CCCc1nnc(NC(=O)c2cccc(OC)c2)s1 was read as PfHsp90 yeast 2 -11, NSD2 HMT inh 8, Glyco luc inh 0, Wnt bcat act 18, MITF TRPM1 HTS 86* and MITF TRPM1 inh -88.
For COc1cc(C(=O)NCC(=O)OCc2ccc(F)cc2)cc(OC)c1OC the results were NSD2 HMT inh -1, Glyco luc inh 3, Wnt bcat act 0, MITF TRPM1 HTS -3 and MITF TRPM1 inh 6.
COc1ccc(C(=O)N=c2sccn2C)cc1 was read as PfHsp90 yeast 2 11, NSD2 HMT inh -1, Glyco luc inh 1, Wnt bcat act 2, MITF TRPM1 HTS 59 and MITF TRPM1 inh -56.
`CCOc1ccccc1/C=N/NC(=O)c1nnn(-c2nonc2N)c1CN1CCCC1` gave PfHsp90 yeast 2 8, NSD2 HMT inh -1, Glyco luc inh 5, Wnt bcat act -1, MITF TRPM1 HTS -1 and MITF TRPM1 inh -1.
Screening CSCCC(NC(=O)c1ccccc1)C(=O)N1CC=C(c2ccccc2)CC1 (stereo not given) returned PfHsp90 yeast 2 -9, NSD2 HMT inh 1, Glyco luc inh -1, Wnt bcat act -2, MITF TRPM1 HTS 1 and MITF TRPM1 inh -2.
Screening CN1C(=O)NC(c2ccccc2)(C(F)(F)F)S/C1=C(/C#N)c1nnc(N2CCOCC2)n1-c1ccccc1 (stereo not given) returned PfHsp90 yeast 2 5, NSD2 HMT inh 2, Glyco luc inh 0, Wnt bcat act 67*, MITF TRPM1 HTS -4 and MITF TRPM1 inh 3.
`COCCN(C(=O)CCl)C(C(=O)NC1CCCCC1)c1ccccc1C` (stereo not given) gave PfHsp90 yeast 2 -1, NSD2 HMT inh 1, Glyco luc inh 30*, MITF TRPM1 HTS -78 and MITF TRPM1 inh 78*.
`Clc1ccc(/C=C/c2ncc3ccccn23)cc1` gave NSD2 HMT inh -11, Glyco luc inh -5, Wnt bcat act 41*, MITF TRPM1 HTS 34 and MITF TRPM1 inh -33.
`Cn1c(N)c(C(=O)Nc2ccccc2F)sc1=S` gave PfHsp90 yeast 2 -3, NSD2 HMT inh -1, Glyco luc inh 3, Wnt bcat act 4 and MITF TRPM1 inh -7.
COc1ccc2[nH]c3c4c(ccc3c2c1)C(=O)C=CC4=O was read as PfHsp90 yeast 2 7, NSD2 HMT inh 8, Glyco luc inh 16, Wnt bcat act -14, MITF TRPM1 HTS -77 and MITF TRPM1 inh 79*.
O=S(=O)(c1ccc(SCc2cccc(Cl)c2)nc1)N1CCCC1 was read as PfHsp90 yeast 2 -63, NSD2 HMT inh -6, Glyco luc inh -3, Wnt bcat act inconclusive, MITF TRPM1 HTS 7 and MITF TRPM1 inh -8.
